Assay results taken from PubChem BioAssay.
“And” between values parts separate entries of the source, which are not always exact repeats. Equal entries are not always repeated. The source made the active and inactive calls.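 How the source made its calls, unless noted: active means z-score of at least 1.8 in each of two replicates, scored against plate mean and spread of sample wells; inactive means the rest.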

Tests used:
[1] = biological target: NAD(+) hydrolase SARM1 (Homo sapiens) (UniProt Q6SZW1); experiment: blocking NAD cleavage by SARM1 SAM-TIR – cell lysate, NAD-Glo luminescence (AID 1508614;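 active means compound whose remaining NAD level is above about 45 nM, limit read from the data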); settings: SAM-TIR HEK293T lysate NADase, at 1 µM, stronger effect = higher value
NAD(+) hydrolase SARM1 (Homo sapiens), sequence (Q6SZW1 whole entry, looked up, the tested form may be a part): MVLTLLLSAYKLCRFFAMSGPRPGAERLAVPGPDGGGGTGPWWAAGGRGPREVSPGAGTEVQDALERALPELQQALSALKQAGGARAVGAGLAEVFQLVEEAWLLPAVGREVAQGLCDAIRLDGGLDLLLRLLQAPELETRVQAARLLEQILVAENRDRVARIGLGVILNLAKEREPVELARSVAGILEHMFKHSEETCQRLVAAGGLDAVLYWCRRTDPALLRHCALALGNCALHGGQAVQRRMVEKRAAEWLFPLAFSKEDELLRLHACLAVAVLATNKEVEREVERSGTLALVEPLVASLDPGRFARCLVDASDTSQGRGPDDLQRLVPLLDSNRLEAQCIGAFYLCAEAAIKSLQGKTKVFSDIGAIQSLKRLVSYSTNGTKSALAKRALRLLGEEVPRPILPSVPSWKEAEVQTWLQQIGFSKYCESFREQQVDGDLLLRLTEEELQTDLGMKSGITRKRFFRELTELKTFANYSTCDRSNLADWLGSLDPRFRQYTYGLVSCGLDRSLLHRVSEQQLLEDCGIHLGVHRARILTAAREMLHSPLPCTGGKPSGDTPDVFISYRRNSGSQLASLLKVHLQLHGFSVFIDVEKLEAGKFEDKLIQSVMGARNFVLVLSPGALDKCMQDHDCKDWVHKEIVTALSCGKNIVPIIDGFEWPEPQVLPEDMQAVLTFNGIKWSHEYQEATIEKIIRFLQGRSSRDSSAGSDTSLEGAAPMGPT

[2] = biological target: Mitogen-activated protein kinase 7 (Homo sapiens) (UniProt Q13164); experiment: Gal4-ERK5 driven luciferase induction – cell-based, HTS, primary screen (AID 1508626;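 active means luciferase signal above three times the same-plate solvent-only control wells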;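 further: luciferase driven by Gal4-ERK5 fusion binding five Gal4 sites before minimal TATA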); settings: HeLa Gal4-ERK5 transactivation, 18 h, at 5 µM, stronger effect = higher value
Mitogen-activated protein kinase 7 (Homo sapiens), sequence (Q13164 whole entry, looked up, the tested form may be a part): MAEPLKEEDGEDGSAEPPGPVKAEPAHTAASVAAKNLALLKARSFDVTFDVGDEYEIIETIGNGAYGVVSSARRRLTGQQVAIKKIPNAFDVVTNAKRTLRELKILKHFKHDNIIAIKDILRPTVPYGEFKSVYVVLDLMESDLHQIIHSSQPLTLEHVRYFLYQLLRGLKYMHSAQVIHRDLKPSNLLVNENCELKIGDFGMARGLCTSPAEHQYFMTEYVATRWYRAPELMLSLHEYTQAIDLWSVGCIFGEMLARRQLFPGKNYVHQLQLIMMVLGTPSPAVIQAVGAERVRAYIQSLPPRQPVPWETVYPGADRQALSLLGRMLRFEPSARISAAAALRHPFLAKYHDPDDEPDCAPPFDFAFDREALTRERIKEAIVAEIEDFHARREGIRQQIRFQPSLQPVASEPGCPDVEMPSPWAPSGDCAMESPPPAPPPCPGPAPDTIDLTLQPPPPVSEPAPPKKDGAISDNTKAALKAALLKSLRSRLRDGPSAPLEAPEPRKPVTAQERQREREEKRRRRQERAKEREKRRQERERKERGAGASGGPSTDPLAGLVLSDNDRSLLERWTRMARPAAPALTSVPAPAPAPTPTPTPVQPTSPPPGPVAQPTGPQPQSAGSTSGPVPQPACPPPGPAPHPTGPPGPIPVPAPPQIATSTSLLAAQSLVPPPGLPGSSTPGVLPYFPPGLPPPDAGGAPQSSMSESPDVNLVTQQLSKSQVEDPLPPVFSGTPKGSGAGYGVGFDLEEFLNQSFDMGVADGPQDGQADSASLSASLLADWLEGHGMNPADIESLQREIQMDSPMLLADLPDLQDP

[3] = galactose survival enhancers in mitochondrial complex I cybrids – cell-based, galactose medium, ATP luminescence, primary screen (AID 1645843); settings: complex I mutant cybrid cells, 72 h, stronger effect = higher value;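 further: positive z means more ATP and so rescue of galactose-driven cybrid death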
[4] = growth inhibition, single agent or in combination, cell-based, chromothripsis tumors, cisplatin or BGB combos (AID 1671449; in the data active means inhibition above about 80%;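 further: cells exposed for 96 hours; 0% = vehicle DMSO and 100% = killing by high DMSO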); settings: LFS_MB_P medulloblastoma cells
[5] = growth inhibition, single agent and combos, cell-based, chromothripsis tumors, cisplatin or BGB combos (AID 1671450; in the data active means inhibition above about 80%;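 further: cells exposed to compound for four days; 0% = vehicle DMSO and 100% = cell killing by high DMSO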); settings: HDN33 neuroblastoma cells, stronger effect = higher value
[6] = growth inhibition, single agents and combos, ICB984, cell-based, cisplatin or BGB combos, synergistic combos for chromothripsis tumors (AID 1671451; call rule not given here;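 further: cells exposed for 96 hours before readout; 0% = vehicle DMSO and 100% = killing by high DMSO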); settings: ICB984 medulloblastoma cells, drug combinations, stronger effect = higher value
[7] = growth inhibition, single agents and combos, LFS_MB_1R, cell-based, cisplatin or BGB combos, synergistic combos for chromothripsis tumors (AID 1671452; in the data active means inhibition above about 80%;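 further: cells exposed for 96 hours before readout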); settings: LFS_MB_1R medulloblastoma cells, stronger effect = higher value
[8] = growth inhibition, single agents and combos, HTB85, cell-based, BGB or cisplatin IC20 combos, synergistic combos for chromothripsis tumors (AID 1671453; in the data active means inhibition above about 80%;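 further: cells exposed for 96 hours before readout; 0% = vehicle DMSO and 100% = high DMSO killing control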); settings: HTB85 osteosarcoma cells, drug combinations, stronger effect = higher value
[9] = growth inhibition, single agents and combos, CRL2098, cell-based, BGB or cisplatin IC20 combos, synergistic combos for chromothripsis tumors (AID 1671454; in the data active means inhibition above about 80%;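 further: cells exposed for 96 h before readout; 0% = vehicle DMSO and 100% = killing by high DMSO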); settings: CRL2098 osteosarcoma cells, drug combinations, stronger effect = higher value
[10] = growth inhibition, single agents and combos, HD-MB03, cell-based, BGB or cisplatin IC20 combos, synergistic combos for chromothripsis tumors (AID 1671455; in the data active means inhibition above about 83%;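 further: 0% = vehicle DMSO and 100% = high DMSO as cytotoxic control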); settings: HD-MB03 medulloblastoma cells, stronger effect = higher value
[11] = growth inhibition, single agents and combos, UWB1.289, cell-based, BGB or cisplatin combos, synergistic combos for chromothripsis tumors (AID 1671456; in the data active means inhibition above about 80%;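 further: cells exposed to compound for four days; 0% = vehicle DMSO and 100% = killing by high DMSO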); settings: UWB1.289 ovarian carcinoma cells, stronger effect = higher value
[12] = growth inhibition, single agents and combos, LFS_MB_2R, cell-based, cisplatin combos, synergistic combos for chromothripsis tumors (AID 1671457; in the data active means inhibition above about 80%;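 further: cells exposed to compound for four days before readout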); settings: LFS_MB_2R medulloblastoma cells, stronger effect = higher value
[13] = growth inhibition, MDA-MB-436, cell-based, BGB or cisplatin combos, synergistic combos for chromothripsis tumors (AID 1671458; call rule not given here;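 further: cells exposed for 96 hours; 0% = vehicle DMSO and 100% = killing by high DMSO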); settings: MDA-MB-436 breast carcinoma growth inhibition, drug combinations, stronger effect = higher value
[14] = UWB1.289_BRCA1 ovarian cancer growth, cell-based, BGB or cisplatin combinations (AID 1671459; in the data active means inhibition above about 80%); settings: UWB1.289 BRCA1 ovarian carcinoma, drug combinations, stronger effect = higher value
[15] = drug combination toxicity in non-malignant astrocytes – cell-based, BGB or cisplatin IC20 combos, cytotoxicity control for chromothriptic childhood tumor combination screen (AID 1671460; in the data active means inhibition above about 80%;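 further: cells exposed to compounds for 96 hours before viability readout; 0% = vehicle and 100% = killing control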); settings: Human astrocytes, viability inhibition, drug combinations, at 0.5 µM, stronger effect = higher value
[16] = BT084 cell growth, single and combined drugs, ICGC_MB145, cisplatin and BGB IC40 combos (AID 1671461; in the data active means inhibition above about 80%;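 further: cells exposed to drugs for 96 hours; 0% = vehicle DMSO and 100% = high DMSO full killing control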); settings: BT084 medulloblastoma cells, drug combinations, stronger effect = higher value
[17] = measured here: combination with BGB IC40, at 0.05 µM
[18] = measured here: combination with cisplatin, at 0.5 µM
[19] = measured here: combination with cisplatin, at 5 µM

Q: For `Cc1cc(C(C)(C)C)c(O)c(C)c1CC1=NCCN1`, which remaining NAD [1] is on record?
A: Its remaining NAD is 10 nM (inactive).

Q: And the luciferase signal [2]?
A: The luciferase signal was 28 AU (inactive).

Q: What about the z-score [3] of the same compound?
A: Its z-score is 0.16 (inactive) and -0.235 (inactive) and 0.51 (inactive).

Q: With `Cc1ccc(S(=O)(=O)NC(=O)NN2CC3CCCC3C2)cc1` (configuration not stated) as the compound, how does the remaining NAD [1] read?
A: Its remaining NAD is 10 nM (inactive).

Q: And the luciferase signal [2]?
A: The luciferase signal was 36 AU (inactive).

Q: And the z-score [3]?
A: The z-score was 0.595 (inactive).

Q: For `COC(=O)[C@H]1[C@H]2C[C@@H]3c4[nH]c5cc(OC)ccc5c4CCN3C[C@H]2C[C@@H](OC(=O)c2cc(OC)c(OC)c(OC)c2)[C@@H]1OC`, which remaining NAD [1] is on record?
A: Its remaining NAD is 10 nM (inactive).

Q: What about the luciferase signal [2] of the same compound?
A: The luciferase signal was 64 AU (inactive).

Q: And the z-score [3]?
A: The z-score was -0.19 (inactive) and -0.39 (inactive).

Q: Which remaining NAD [1] does the source give for `CCCCCCCCCCCCCCCCOP(=O)([O-])OCC[N+](C)(C)C` here?
A: Its remaining NAD is 10 nM (inactive).

Q: And the luciferase signal [2]?
A: The luciferase signal was 132 AU (inactive).

Q: What about the z-score [3] of the same compound?
A: Its z-score is -0.3 (inactive).

Q: For `O=C(O)[C@@H](O)[C@H](O)[C@H](O)[C@@H](O)C(=O)O`, which luciferase signal [2] is on record?
A: The luciferase signal was 52 AU (inactive).

Q: With `CCOC(=O)OC(C)OC1=C(C(=O)Nc2ccccn2)N(C)S(=O)(=O)c2ccccc21` (configuration not stated) as the compound, how does the remaining NAD [1] read?
A: The remaining NAD was 10 nM (inactive).

Q: And the z-score [3]?
A: The z-score was 0.855 (inactive) and 0.87 (inactive).

Q: For `O=C(c1ccc(F)cc1)C1CCN(CCn2c(=O)[nH]c3ccccc3c2=O)CC1`, which remaining NAD [1] is on record?
A: Its remaining NAD is 10 nM (inactive).

Q: And the z-score [3]?
A: Its z-score is 0.47 (inactive) and 0.155 (inactive) and 0.975 (inactive).

Q: For `CC1(C)O[C@@H]2C[C@H]3[C@@H]4CCC5=CC(=O)CC[C@]5(C)[C@@]4(F)[C@@H](O)C[C@]3(C)[C@]2(C(=O)CCl)O1`, which luciferase signal [2] is on record?
A: Its luciferase signal is 112 AU (inactive).

Q: For `NC(N)=NC(=O)Cc1c(Cl)cccc1Cl`, which remaining NAD [1] is on record?
A: The remaining NAD was 10 nM (inactive).

Q: And the z-score [3]?
A: The z-score was -0.06 (inactive) and -0.17 (inactive) and -0.035 (inactive).

Q: What does the source list for `C[C@@H]1CN(c2c(F)c(N)c3c(=O)c(C(=O)O)cn(C4CC4)c3c2F)C[C@H](C)N1`?
A: remaining NAD [1]: 10 nM (inactive); z-score [3]: 0.565 (inactive)

Q: Which remaining NAD [1] does the source give for `NC(=O)NO` here?
A: Its remaining NAD is 10 nM (inactive).

Q: What about the luciferase signal [2] of the same compound?
A: Its luciferase signal is 44 AU (inactive).

Q: And the z-score [3]?
A: The z-score was 0.03 (inactive).

Q: What about the inhibition ([4]; at 0.5 µM, stronger effect = higher value) of the same compound?
A: Its inhibition is -32.5% (inactive).

Q: What about the inhibition ([4]; measured here: combination with BGB IC20, at 0.005 µM) of the same compound?
A: Its inhibition is -13.7%.

Q: And the inhibition ([4]; measured here: combination with BGB IC40, at 0.005 µM)?
A: Its inhibition is 33.3%.

Q: What about the inhibition [4, 17] of the same compound?
A: Its inhibition is -4.05%.

Q: And the inhibition ([4]; measured here: combination with cisplatin, at 0.5 µM, stronger effect = higher value)?
A: Its inhibition is -74.7%.

Q: What about the inhibition ([4]; measured here: combination with cisplatin, at 5 µM, stronger effect = higher value) of the same compound?
A: The inhibition was 7.33%.

Q: And the inhibition ([5]; BGB combo, at 5 µM)?
A: Its inhibition is 4.14%.

Q: And the inhibition ([5]; at 0.5 µM)?
A: The inhibition was -0.11% (inactive).

Q: And the inhibition ([5]; cisplatin combo, at 5 µM)?
A: The inhibition was 7.9%.

Q: And the inhibition ([5]; measured here: with BGB IC20 combination, at 0.5 µM)?
A: The inhibition was 1.89%.

Q: And the inhibition ([5]; measured here: with cisplatin IC20 combination, at 0.5 µM)?
A: Its inhibition is -0.484%.

Q: What about the inhibition ([5]; single agent, at 5 µM) of the same compound?
A: The inhibition was 3.76%.

Q: What about the inhibition ([6]; BGB IC20 combo, at 0.005 µM) of the same compound?
A: The inhibition was -9.77%.

Q: And the inhibition ([6]; BGB IC40 combo, at 0.005 µM)?
A: The inhibition was -3.4%.

Q: What about the inhibition ([6]; BGB IC40 combo, at 0.05 µM) of the same compound?
A: Its inhibition is -15.1%.

Q: And the inhibition ([6]; at 0.5 µM)?
A: Its inhibition is -0.36% (inactive).

Q: What about the inhibition ([6]; cisplatin combo, at 0.05 µM) of the same compound?
A: The inhibition was -15.1%.

Q: And the inhibition ([6]; cisplatin combo, at 0.5 µM)?
A: The inhibition was -15.2%.

Q: What about the inhibition ([6]; cisplatin combo, at 5 µM) of the same compound?
A: The inhibition was -5.34%.

Q: What about the inhibition ([6]; measured here: 5 uM single agent, at 5 µM) of the same compound?
A: Its inhibition is -13.7%.

Q: What about the inhibition ([7]; at 0.5 µM) of the same compound?
A: Its inhibition is -11.7% (inactive).

Q: And the inhibition [7, 17]?
A: The inhibition was -14.3%.

Q: And the inhibition [7, 18]?
A: The inhibition was 23.3%.

Q: And the inhibition [7, 19]?
A: Its inhibition is 27.3%.

Q: What about the inhibition ([8]; at 0.5 µM) of the same compound?
A: The inhibition was 4.31% (inactive).

Q: What about the inhibition ([8]; measured here: with BGB IC20, at 0.5 µM) of the same compound?
A: The inhibition was -11.6%.

Q: And the inhibition ([8]; measured here: with BGB IC20, at 5 µM)?
A: Its inhibition is 7.32%.

Q: What about the inhibition ([8]; measured here: with cisplatin IC20, at 0.5 µM) of the same compound?
A: The inhibition was -0.499%.

Q: And the inhibition ([8]; measured here: with cisplatin IC20, at 5 µM)?
A: Its inhibition is 13.2%.

Q: What about the inhibition ([8]; single agent, at 5 µM) of the same compound?
A: The inhibition was 18.4%.

Q: What about the inhibition ([9]; at 0.5 µM) of the same compound?
A: The inhibition was -5.49% (inactive).

Q: What about the inhibition ([9]; measured here: combination with BGB at IC20, at 0.5 µM) of the same compound?
A: The inhibition was -9.56%.

Q: And the inhibition ([9]; measured here: combination with cisplatin at IC20, at 0.5 µM)?
A: Its inhibition is 4.43%.

Q: And the inhibition ([10]; at 0.5 µM)?
A: The inhibition was -4.93% (inactive).

Q: And the inhibition ([10]; measured here: combo with BGB at IC20, at 0.5 µM)?
A: The inhibition was -2.45%.

Q: And the inhibition ([10]; measured here: combo with cisplatin at IC20, at 0.5 µM)?
A: Its inhibition is -8.29%.

Q: What about the inhibition ([11]; at 0.5 µM) of the same compound?
A: Its inhibition is 5.4% (inactive).

Q: What about the inhibition ([11]; measured here: inhibition with BGB combination, at 0.05 µM) of the same compound?
A: Its inhibition is 5.3%.

Q: What about the inhibition ([11]; measured here: inhibition with cisplatin combination, at 0.05 µM) of the same compound?
A: The inhibition was -10.2%.

Q: And the inhibition ([12]; at 0.5 µM)?
A: Its inhibition is 11.7% (inactive).

Q: And the inhibition [12, 18]?
A: Its inhibition is 8.29%.

Q: What about the inhibition [12, 19] of the same compound?
A: Its inhibition is 17%.

Q: And the inhibition ([13]; at 0.5 µM)?
A: The inhibition was -8.14% (inactive).

Q: And the inhibition ([13]; measured here: BGB combination, at 0.5 µM)?
A: Its inhibition is -5.6%.

Q: What about the inhibition ([13]; measured here: BGB combination, at 5 µM) of the same compound?
A: The inhibition was -2.86%.

Q: What about the inhibition ([13]; measured here: cisplatin combination, at 0.5 µM) of the same compound?
A: The inhibition was -19.6%.

Q: What about the inhibition ([13]; measured here: cisplatin combination, at 5 µM) of the same compound?
A: The inhibition was 19.7%.

Q: What about the inhibition ([14]; BGB combination, concentration series, at 5 µM) of the same compound?
A: The inhibition was 13.1%.

Q: And the inhibition ([14]; at 0.5 µM)?
A: The inhibition was 4.57% (inactive).

Q: What about the inhibition ([14]; cisplatin combination, concentration series, at 5 µM) of the same compound?
A: The inhibition was 15.7%.

Q: What about the inhibition [15] of the same compound?
A: The inhibition was -3.17% (inactive).

Q: And the inhibition ([15]; measured here: combo with BGB IC20)?
A: Its inhibition is -6.58%.

Q: And the inhibition ([15]; measured here: combo with cisplatin IC20)?
A: The inhibition was 5.32%.

Q: And the inhibition ([16]; at 0.5 µM)?
A: The inhibition was 3.97% (inactive).

Q: What about the inhibition ([16]; cisplatin combination, at 0.5 µM) of the same compound?
A: Its inhibition is 0.756%.

Q: What about the inhibition ([16]; cisplatin combination, at 5 µM) of the same compound?
A: Its inhibition is -27.3%.

Q: And the inhibition ([16]; measured here: BGB IC40 combination 0.05 uM, at 0.05 µM)?
A: The inhibition was 10.1%.
